# Unmarked numbers belong to inactive results. Results filed as inconclusive are left out. A call without a number means that no potency is given here. Calls of active or inactive are those of the source. Unless noted, calls come from the whole dose curve.
# Legend:
# [1] = Nuclear factor erythroid 2-related factor 2/antioxidant responsive element (Nrf2/ARE) small molecule agonists: qHTS cell viability counter screen in human keratinocytes (AID 1919968; active = well fitted curve in the direction sought with a large enough effect in the repeat runs; an effect the other way counts as inactive or inconclusive; note: nearly all actives have a fitted effect of over 55% in size; note: potency is the fitted concentration of half-maximal effect)
# How it was run: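 Stably transfected HaCaT (KeratinoSens), 1,500/well. Test agents in DMSO were applied for 23 h, 37 C/5% CO2. CellTiter-Fluor was incubated 1 h before the fluorescence read.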
# [2] = Nuclear factor erythroid 2-related factor 2/antioxidant responsive element (Nrf2/ARE) small molecule agonists: luciferase reporter gene qHTS assay in human keratinocytes (AID 1919969); note: nearly all actives have a fitted effect of over 35% in size
# [3] = target: Gonadotropin-releasing hormone receptor (Homo sapiens) (UniProt P30968); experiment: Human gonadotropin-releasing hormone receptor (GnRHR) small molecule agonists, calcium flux assay in GnRHR-HEK293 cells (AID 1920063); note: nearly all actives have a fitted effect of over 35% in size
# How it was run: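 Stable human GnRHR HEK293 line. 18 h plating, then calcium dye for 1 h at 37 C. Agonist-mode compound addition from DMSO stocks; fluorescence monitored 3 min.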
# [4] = target: KiSS-1 receptor (Homo sapiens) (UniProt Q969F8); experiment: Human kisspeptin (KISS1R) small molecule agonists, calcium flux assay in KISS1R-HEK293 cells (AID 1920064; active = well fitted curve in the direction sought with a large enough effect in the repeat runs; an effect the other way counts as inactive or inconclusive)
# How it was run: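 After overnight (18 h) culture at 37 C/5% CO2, human KISS1R-HEK293 cells received calcium dye for 1 h, then test compound; emission at 540 nm (excitation 480 nm) was tracked for 3 min.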
# [5] = G protein-coupled receptor (GPCR) small molecule agonists, calcium flux assay: HEK293 wild type cell line counter screen (AID 1920065)
# How it was run: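 Following 18 h incubation at 37 C/5% CO2, plates got calcium dye for 1 h; compounds, ATP or DMSO were then pinned in and fluorescence followed kinetically (480/540 nm).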
# [6] = p53 small molecule agonists, cell-based qHTS assay with human liver microsomes (AID 1963577);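 note: p53 response element beta-lactamase reporter cells with liver microsomes plus NADPH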
# How it was run: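 Steps: plate p53RE-bla cells, incubate 5 h at 37 C; add compound in DMSO; add microsomes (0.5 mg/mL final) and NADPH (0.5 mg/mL final); incubate 16 h at 37 C; add LiveBLAzer, 2 h RT; read fluorescence.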
# [7] = p53 small molecule agonists, cell-based qHTS assay with rat liver microsomes (AID 1963578)
# How it was run: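 Metabolic activation is supplied by rat liver microsomes with NADPH (each 0.5 mg/mL final). p53RE-bla cells incubate with compound 16 h at 37 C; reporter activity is measured by LiveBLAzer fluorescence.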
# [8] = p53 small molecule agonists, cell-based qHTS assay with rat liver microsomes: qHTS cell viability counter screen (AID 1963580); note: nearly all actives have a fitted effect of over 45% in size
# How it was run: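 Rat liver microsome (0.5 mg/mL final) and NADPH (0.5 mg/mL final) co-incubation with compounds for 16 h at 37 C on HCT-116 p53RE-bla cells; cytotoxicity taken from intracellular ATP luminescence.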
# [9] = p53 small molecule agonists, cell-based qHTS assay: qHTS cell viability counter screen (AID 1963581); note: nearly all actives have a fitted effect of over 45% in size
# How it was run: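 qHTS counter screen: 16 h compound exposure at 37 C of p53RE-bla HCT-116 cells (4,000 per well, seeded 5 h prior), cell viability by ATP luminescence.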
# [10] = p53 small molecule agonists, cell-based qHTS assay (AID 1963582; active = well fitted activation curve with a large enough effect in the signal ratio in the repeat runs, not every such curve was filed as active; the % refers to the signal ratio)
# How it was run: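 Measured: fluorescence from cleaved LiveBLAzer substrate. System: p53RE-bla cells, 16 h compound treatment at 37 C, 2 h substrate step at room temperature.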
# [11] = cAMP Responsive Elements (CRE) small molecule agonists, cell-based qHTS assay (AID 1963590)
# How it was run: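 Test agents in DMSO were incubated 3 h at 37 C/5% CO2 with CRE-bla HEK 293T cells seeded 18 h earlier; LiveBLAzer B/G FRET substrate was added and read after 2 h at room temperature.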
# [12] = cAMP Responsive Elements (CRE) small molecule antagonists, cell-based qHTS assay (AID 1963591; active = well fitted inhibition curve with a large enough effect in the signal ratio in the repeat runs, not every such curve was filed as active; the % refers to the signal ratio)
# How it was run: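 Reporter line CRE-bla HEK 293T in dialyzed-FBS DMEM; cells preincubated 18 h, treated 3 h with compound plus NKH477 (0.25 uM final); LiveBLAzer FRET, 2 h RT.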
# [13] = target: Beta-2 adrenergic receptor (Homo sapiens) (UniProt P07550); experiment: Adrenergic beta2 receptor (ADRB2) small molecule antagonists, cell-based qHTS assay (AID 1963592); note: series mostly up to about 92 µM; nearly all actives have a fitted effect of over 50% in size
# How it was run: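 Assay format: CHO-ADRB2 cells, 18-20hr seeding at 37C/5% CO2, then compound plus 1nM isoproterenol agonist mix for 0.5hr RT. Homogeneous time-resolved fluorescence cAMP detection after 1hr, expressed as 665/615 nm ratio.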
# [14] = target: D(2) dopamine receptor (Homo sapiens) (UniProt P14416); experiment: Dopamine D2 receptor (DRD2) small molecule agonists, cell-based qHTS assay (AID 1963594); note: nearly all actives have a fitted effect of over 35% in size
# How it was run: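 cAMP accumulation in DRD2-HEK293 cells measured by HTRF after 1 h detection; compounds added 10 min before NKH477 (200nM […]) forskolin-analogue stimulation, 30 min at room temperature, with Ro20-1724 present at 0.1 mM final.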
# [15] = target: D(2) dopamine receptor (Homo sapiens) (UniProt P14416); experiment: Dopamine D2 receptor (DRD2) small molecule antagonists, cell-based qHTS assay (AID 1963595; active = well fitted inhibition curve with a large enough effect in the signal ratio in the repeat runs, with a control signal flat; the % refers to the signal ratio)
# How it was run: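 Readout: HTRF cAMP, cAMP-d2 competing with cellular cAMP for anti-cAMP cryptate, read after 1 h. Cells: DRD2-HEK293. Conditions: 0.1 mM Ro20-1724, 12 nM quinpirole, 200 nM NKH477, 30 min RT.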
# [16] = target: Beta-2 adrenergic receptor (Homo sapiens) (UniProt P07550); experiment: Adrenergic beta2 receptor (ADRB2) small molecule agonists, cell-based qHTS assay (AID 1963593);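 note: CHO cells stably overexpressing human ADRB2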
# How it was run: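 CHO cells stably over-expressing ADRB2 were plated overnight at 37C, then dosed with compounds plus a stimulation mix containing 100uM IBMX and 25uM Ro-20-1724 for 0.5hr at room temperature. cAMP was measured by HTRF competition, 1hr.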
# [17] = target: 5-hydroxytryptamine receptor 2A (Homo sapiens) (UniProt P28223); experiment: 5-hydroxytryptamine receptor 2A (HTR2A) small molecule antagonists, cell-based qHTS assay (AID 1963586); note: nearly all actives have a fitted effect of over 45% in size
# How it was run: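 CHO cells stably expressing human HTR2A were plated for 18 h at 37 C, then loaded with calcium dye for 1 h. Compounds were preincubated 5 min at room temperature before DOI (4 nM solution) was added. Kinetic fluorescence was read for 3 min.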
# [18] = target: Muscarinic acetylcholine receptor M1 (Homo sapiens) (UniProt P11229); experiment: Cholinergic receptor muscarinic 1 (CHRM1) small molecule antagonists, cell-based qHTS assay (AID 1963588); note: nearly all actives have a fitted effect of over 40% in size
# How it was run: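 Compounds were tested at 15 concentrations in three independent runs. Dye-loaded CHRM1-CHO cells were exposed 5 min at room temperature before stimulation by acetylcholine added at 50nM. Intracellular calcium was read kinetically on FDSS for 3 min.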
# [19] = target: Muscarinic acetylcholine receptor M1 (Homo sapiens) (UniProt P11229); experiment: Cholinergic receptor muscarinic 1 (CHRM1) small molecule agonists, cell-based qHTS assay (AID 1963589); note: nearly all actives have a fitted effect of over 35% in size
# How it was run: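 Kinetic fluorescence (1 s intervals) of calcium-sensitive dye in human M1 CHO cells after compound addition; cells pre-incubated 18 h at 37 C/5% CO2 and dye-loaded 1 h.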
# [20] = target: 5-hydroxytryptamine receptor 2A (Homo sapiens) (UniProt P28223); experiment: 5-hydroxytryptamine receptor 2A (HTR2A) small molecule agonists, cell-based qHTS assay (AID 1963587); note: nearly all actives have a fitted effect of over 30% in size
# How it was run: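 Kinetic calcium-flux fluorescence (2 min, 1 sec intervals) after compound addition in agonist mode. HTR2A-CHO cells were cultured 18 h, then dye-loaded 1 h at 37 C.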
# Chain of Gonadotropin-releasing hormone receptor (Homo sapiens) (P30968 whole entry, looked up): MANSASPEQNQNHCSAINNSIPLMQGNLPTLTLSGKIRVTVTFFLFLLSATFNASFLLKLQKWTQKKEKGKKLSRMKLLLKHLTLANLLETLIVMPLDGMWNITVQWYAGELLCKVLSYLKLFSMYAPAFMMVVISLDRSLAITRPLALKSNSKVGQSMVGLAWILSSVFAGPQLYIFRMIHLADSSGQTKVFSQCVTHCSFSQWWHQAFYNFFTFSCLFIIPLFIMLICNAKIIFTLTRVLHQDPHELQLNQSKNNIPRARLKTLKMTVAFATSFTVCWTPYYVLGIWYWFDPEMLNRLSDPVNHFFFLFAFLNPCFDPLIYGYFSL
# Chain of Muscarinic acetylcholine receptor M1 (Homo sapiens) (P11229 whole entry, looked up): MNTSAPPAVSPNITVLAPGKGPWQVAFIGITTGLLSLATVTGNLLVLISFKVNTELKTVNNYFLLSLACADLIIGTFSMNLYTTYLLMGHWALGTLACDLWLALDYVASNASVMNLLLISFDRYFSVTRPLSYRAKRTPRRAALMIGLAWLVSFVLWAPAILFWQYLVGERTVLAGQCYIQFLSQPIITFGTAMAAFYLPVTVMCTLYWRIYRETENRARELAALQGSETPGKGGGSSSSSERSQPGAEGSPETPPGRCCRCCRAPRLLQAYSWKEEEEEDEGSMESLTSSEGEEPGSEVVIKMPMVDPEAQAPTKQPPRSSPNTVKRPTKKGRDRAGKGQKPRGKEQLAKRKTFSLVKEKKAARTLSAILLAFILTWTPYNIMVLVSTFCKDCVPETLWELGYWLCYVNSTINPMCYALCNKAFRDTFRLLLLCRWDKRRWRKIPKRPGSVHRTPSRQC
# Chain of KiSS-1 receptor (Homo sapiens) (Q969F8 whole entry, looked up): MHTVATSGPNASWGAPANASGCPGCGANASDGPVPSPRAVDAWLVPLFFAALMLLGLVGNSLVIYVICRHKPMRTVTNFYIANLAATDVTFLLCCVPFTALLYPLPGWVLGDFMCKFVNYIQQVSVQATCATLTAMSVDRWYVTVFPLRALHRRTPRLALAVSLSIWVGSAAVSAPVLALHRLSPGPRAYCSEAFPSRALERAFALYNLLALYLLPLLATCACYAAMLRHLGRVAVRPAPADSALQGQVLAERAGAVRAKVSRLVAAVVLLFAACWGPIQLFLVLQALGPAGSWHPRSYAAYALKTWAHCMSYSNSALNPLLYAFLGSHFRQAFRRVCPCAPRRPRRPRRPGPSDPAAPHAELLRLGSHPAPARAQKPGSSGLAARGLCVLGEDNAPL
# Chain of Beta-2 adrenergic receptor (Homo sapiens) (P07550 whole entry, looked up): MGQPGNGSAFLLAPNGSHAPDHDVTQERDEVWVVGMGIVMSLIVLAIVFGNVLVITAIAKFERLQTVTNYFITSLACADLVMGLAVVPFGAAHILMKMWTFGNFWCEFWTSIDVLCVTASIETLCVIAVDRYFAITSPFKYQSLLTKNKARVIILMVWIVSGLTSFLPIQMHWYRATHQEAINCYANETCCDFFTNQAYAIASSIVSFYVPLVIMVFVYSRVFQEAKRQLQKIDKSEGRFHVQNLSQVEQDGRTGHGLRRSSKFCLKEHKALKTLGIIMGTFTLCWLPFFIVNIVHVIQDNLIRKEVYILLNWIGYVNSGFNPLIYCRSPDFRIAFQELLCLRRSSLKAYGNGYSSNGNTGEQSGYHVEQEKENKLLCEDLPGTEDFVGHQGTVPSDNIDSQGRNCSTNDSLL
# Chain of D(2) dopamine receptor (Homo sapiens) (P14416 whole entry, looked up): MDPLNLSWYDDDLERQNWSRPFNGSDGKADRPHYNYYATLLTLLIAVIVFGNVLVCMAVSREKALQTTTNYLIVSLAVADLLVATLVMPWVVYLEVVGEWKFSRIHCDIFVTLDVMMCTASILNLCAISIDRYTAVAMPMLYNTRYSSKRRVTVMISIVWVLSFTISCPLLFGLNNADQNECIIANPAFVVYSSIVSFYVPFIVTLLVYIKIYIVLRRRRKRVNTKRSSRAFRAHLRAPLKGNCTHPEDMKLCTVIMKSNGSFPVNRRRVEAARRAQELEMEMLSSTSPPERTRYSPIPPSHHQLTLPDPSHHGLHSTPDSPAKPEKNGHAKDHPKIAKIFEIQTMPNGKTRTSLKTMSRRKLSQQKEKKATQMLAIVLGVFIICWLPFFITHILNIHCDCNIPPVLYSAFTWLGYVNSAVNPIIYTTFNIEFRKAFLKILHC
# Chain of 5-hydroxytryptamine receptor 2A (Homo sapiens) (P28223 whole entry, looked up): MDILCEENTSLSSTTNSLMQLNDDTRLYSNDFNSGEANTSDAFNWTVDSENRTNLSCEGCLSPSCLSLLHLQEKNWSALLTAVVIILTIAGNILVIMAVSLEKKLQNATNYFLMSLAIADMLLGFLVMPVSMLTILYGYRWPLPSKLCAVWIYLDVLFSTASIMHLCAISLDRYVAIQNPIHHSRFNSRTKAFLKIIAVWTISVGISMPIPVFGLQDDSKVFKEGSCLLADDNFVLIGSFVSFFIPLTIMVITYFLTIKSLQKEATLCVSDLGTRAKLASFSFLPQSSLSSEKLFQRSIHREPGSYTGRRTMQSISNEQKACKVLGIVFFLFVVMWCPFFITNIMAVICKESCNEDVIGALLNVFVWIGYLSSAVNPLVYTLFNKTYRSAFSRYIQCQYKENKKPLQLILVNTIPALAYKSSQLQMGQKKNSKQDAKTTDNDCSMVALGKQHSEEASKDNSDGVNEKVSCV
compound,measurement,setting,value
C[N+](C)(C)CCOC(=O)CCC(=O)OCC[N+](C)(C)C,Potency,[1],inactive
same,Potency,[2],inactive
same,Potency,[3],inactive
same,outcome,[4],inactive
same,outcome,[5],inactive
same,Potency,[6],inactive
same,Potency,[7],inactive
same,Potency,[8],inactive
same,Potency,[9],inactive
same,Potency,[10],inactive
same,Potency,[11],inactive
same,Potency,[12],inactive
same,Potency,[13],inactive
same,Potency,[14],inactive
same,Potency,[15],inactive
CCn1cc(C(=O)O)c(=O)c2cc(F)c(N3CCN(C)CC3)cc21,"activity change, negative = cytotoxicity",[1],14.8% [at 19 µM]
same,"activity, positive = activation",[2],-5.55% [at 19 µM]
same,activity change,[3],"-1.03% [at 11.8 µM, hits give high values]"
same,activation,[4],-0.924% [at 15.8 µM]
same,activation,[5],-0.469% [at 11.8 µM]
same,activation,[6],0.192% [at 13.5 µM]
same,activation,[7],-1.11% [at 13.6 µM]
same,"activity change, negative = cytotoxicity",[8],-0.739% [at 13.5 µM]
same,"activity change, negative = cytotoxicity",[9],-4.59% [at 13.5 µM]
same,activation,[10],-0.0544% [at 13.5 µM]
same,activation,[11],-2.07% [at 19 µM]
same,"activity change, negative = inhibition",[12],-14.3% [at 18.9 µM]
same,"activity change, negative = inhibition",[13],0.624% [at 19 µM]
same,Potency,[16],inactive
same,activation,[14],19.5% [at 19 µM]
same,"activity change, negative = inhibition",[15],4.28% [at 18.9 µM]
COc1cc(NS(=O)(=O)c2ccc(N)cc2)nc(OC)n1,Potency,[1],inactive
same,Potency,[2],inactive
same,Potency,[3],inactive
same,outcome,[4],inactive
same,outcome,[5],inactive
same,Potency,[6],inactive
same,Potency,[7],inactive
same,Potency,[8],inactive
same,Potency,[9],inactive
same,Potency,[10],inactive
same,Potency,[11],inactive
same,Potency,[12],inactive
same,Potency,[13],inactive
same,Potency,[14],inactive
same,Potency,[15],inactive
O=C(O)c1cc(C(=O)O)c(C(=O)O)cc1C(=O)O,Potency,[1],inactive
same,Potency,[2],inactive
same,Potency,[3],inactive
same,outcome,[4],inactive
same,outcome,[5],inactive
same,Potency,[6],inactive
same,Potency,[7],inactive
same,Potency,[8],inactive
same,Potency,[9],inactive
same,Potency,[17],inactive
same,Potency,[18],inactive
same,Potency,[19],inactive
same,Potency,[11],inactive
same,Potency,[12],inactive
same,Potency,[13],inactive
same,Potency,[16],inactive
same,Potency,[14],inactive
same,Potency,[15],inactive
O=C(O)c1ccc2c(c1)nc(C(=O)NC1CCN(C3CC3)CC1)n2Cc1cc(-c2ccc(Cl)s2)on1,"activity change, negative = cytotoxicity",[1],2.24% [at 19 µM]
same,"activity, positive = activation",[2],2.61% [at 19 µM]
same,activity change,[3],"-0.0073% [at 11.8 µM, hits give high values]"
same,activation,[4],-0.617% [at 15.8 µM]
same,activation,[5],0.0965% [at 11.8 µM]
same,activation,[6],-1.92% [at 13.5 µM]
same,activation,[7],-2.62% [at 13.6 µM]
same,"activity change, negative = cytotoxicity",[8],1.71% [at 13.5 µM]
same,"activity change, negative = cytotoxicity",[9],10.9% [at 13.5 µM]
same,activation,[10],-1.36% [at 13.5 µM]
same,"activity, negative = inhibition",[18],-5% [at 12.6 µM]
same,activation,[19],-0.218% [at 15.8 µM]
same,"activity change, negative = inhibition",[13],-20.8% [at 19 µM]
same,activation,[14],23% [at 19 µM]
NC(=O)C(c1ccccc1)(c1ccccc1)[C@@H]1CCN(CCc2ccc3c(c2)CCO3)C1,Potency,[1],inactive
same,Potency,[2],inactive
same,Potency,[3],inactive
same,outcome,[4],inactive
same,outcome,[5],inactive
same,Potency,[6],inactive
same,Potency,[7],inactive
same,Potency,[8],inactive
same,Potency,[9],inactive
same,Potency,[10],inactive
same,Potency,[19],inactive
same,Potency,[11],inactive
same,Potency,[14],inactive
same,Potency,[15],inactive
NC(=O)N1c2ccccc2CC(=O)c2ccccc21,Potency,[1],inactive
same,Potency,[2],inactive
same,Potency,[3],inactive
same,outcome,[4],inactive
same,outcome,[5],inactive
same,Potency,[6],inactive
same,Potency,[7],inactive
same,Potency,[8],inactive
same,Potency,[9],inactive
same,Potency,[10],inactive
same,Potency,[11],inactive
same,Potency,[12],inactive
same,Potency,[13],inactive
same,Potency,[15],inactive
Cc1nc2ccccc2n1Cc1ccc(Cl)cc1,Potency,[1],1.68 µM (active)
same,Potency,[2],inactive
same,Potency,[3],inactive
same,outcome,[4],inactive
same,outcome,[5],inactive
same,Potency,[6],inactive
same,Potency,[7],inactive
same,Potency,[8],inactive
same,Potency,[9],inactive
same,Potency,[20],inactive
same,Potency,[18],inactive
same,Potency,[12],inactive
same,Potency,[13],inactive
same,Potency,[16],inactive
same,Potency,[15],inactive

# — PubChem BioAssay (Tox21)
